In PubChem BioAssay (NCI) one finds growth data, which are given here for 40 compounds.

Each structure is given as a SMILES string. Compounds without any hit were thinned out: in the full panel of roughly 83,000, 20% have a hit.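 Step 1: grow cells in 96-well plates. Step 2: add test compound at a single concentration. Step 3: incubate 48 h. Step 4: record percent growth.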 Values without a mark were called inactive. Calls of active or inactive are those of the source.

The assay deals with NCI-H23 lung. The experiment in a line: NCI-60 one-dose screen, 48 h (100 = growth as untreated, 0 = no growth, -100 = all killed). To be noted: 10 µM unless noted. As for the experimental part: Growth inhibition of the NCI-H23 human Non-Small Cell Lung tumor cell line is measured as a screen for anti-cancer activity. Cells are grown in 96 well plates and exposed to the test compound for 48 hours. Compounds are tested at a single concentration, which is 10^-5 M for most compounds. The reported endpoint is percent growth (GI% or GIPRCNT), where numbers from 0 - 100% represent growth inhibition, and numbers from -100% - 0 represent cell death. For example, a value of 40 represents 60% growth inhibition. A value of 0 means no net growth occurred over the course of the experiment. A value of -40 indicates 40% of cells at the beginning of the experiment died by the end of the experiment. A value of -100 means all cells are dead at the end of the experiment.
NCI-60 Human Tumor Cell Lines Screen was performed using the standard one-dose NCI protocol, which is described in more detail at https://dtp.cancer.gov/discovery_development/nci-60/default.htm.
Compounds with GIPRCNT values below 10 were considered active. Activity score was based on GIPRCNT using the following formula: […]
Score is 0 for GIPRCNT values of 100 or above, 50 for GIPRCNT values of 0, and 100 for GIPRCNT values of -100.
As for `COc1ccc(-c2cc(-c3ccc(OC)c(OC)c3)nc(SCCCCCC(=O)NO)n2)cc1`, the growth is 68.7%. Next, `CCCCCCCCCN(CCCCCCCCC)C(C)C(=O)c1ccc2cc(Br)c3ccccc3c2c1` (stereo not given): 77.6%; `Cc1ccc(S(=O)(=O)Oc2ccc(Br)cc2Br)cc1`: 88%; `Nc1cc(N)c(N=Nc2ccc(S(=O)(=O)O)cc2)cc1N=Nc1ccc(-c2ccc(N=Nc3ccc(O)c(C(=O)O)c3)cc2)cc1`: 95.7%. Next, `Cc1ccc(-c2cn(C/C=C3\C=CN(S(=O)(=O)c4ccccc4)CC3)nn2)cc1`: 96.1%; `Cn1cc(-c2nnc(-c3cn(C)c4ncccc34)o2)c2ccccc21`: 51.3%. In the case of `O=S(=O)(NCc1ccccc1)c1ncnc2nc[nH]c12`, the growth was 106%. Next, `COc1ccc(/C=C/C=C\C(=O)c2ccc(-n3ccnc3)cc2)cc1`: 94.1%; `CCCCNC(=O)NS(=O)(=O)Cc1ccccc1`: 114%. With `CCOc1cc(/C=N\NC(=O)N/N=C/c2ccc(O)c(OCC)c2)ccc1O` the figure was 33%; with `CS(=O)(=O)c1cccnn1`, 95.8%; with `O=C(CSc1nc2ccc([N+](=O)[O-])cc2[nH]1)Nc1cccc(Cl)c1`, -2.48% (active). Next, `COc1ccc2c(c1)C(C)Cc1c(Cl)nc(C)nc1N2C` (stereo not given): 25.8%; `O=C1/C(=C\c2cccn2Cc2ccccc2)c2ccccc2N1c1c(Cl)cccc1Cl`: 68.7%. Turning to `Nc1cc(NN=C(c2ccc(O)cc2)c2ccc(O)cc2)c([N+](=O)[O-])cc1[N+](=O)[O-]`, the growth was -58.3% (active). Next, `N#Cc1c(Cl)nc(SCC2CO2)nc1-c1ccccc1` (stereo not given): 101%; `Cc1cccc(C[C@H](NC(=O)Nc2ccc(Cl)cc2F)C(=O)N[C@@H]2C(=O)N3C[C@H](O)C[C@H]3C(=O)N3CCN(C)C[C@H]3C(=O)N[C@@H](C)C(=O)N3C[C@H](C)C[C@H]3C(=O)O[C@H]2C)c1`: 35.3%. With `O=C(O)c1cccc(CN2CCN(c3cc4c(cc3F)c(=O)c(C(=O)O)cn4C3CC3)CC2)c1O` the figure was 101%; with `O=[N+]([O-])c1cc([N+](=O)[O-])c(NN=C(c2ccc(O)cc2)c2ccc(O)cc2)cc1Cl`, -72.9% (active). In the case of `CCC(C)[C@H](NC(=O)NC(=O)NC(=O)CI)C(=O)OC` (stereo not given in full), the growth is 82.3%.

As to `CCN=C1C=CC(=C(c2ccc(N(CC)CC)cc2)c2ccc(N(CC)CC)cc2)c2ccccc21`, the growth is -53.5% (active).

`C/C=C/C1OC23CCCCC2C(C#N)(C(=N)O3)C1(C#N)C#N` (stereo not given): the growth is 101%. For `COc1ccc(C2CC(c3ccc4ccccc4c3)=NN2c2nc(O)c(C3=c4cc(OC)ccc4=NC3=O)s2)cc1` (stereo not given), the growth is -29.8% (active).

With `C[C@]12CCc3nc(Nc4ccccc4)sc3C1=CC[C@@H]1[C@@H]2CC[C@]2(C)/C(=N/NC(N)=S)CC[C@@H]12`, the growth is 59.7%. For the compound `CC(C)C1=NOC(=O)C1=Cc1cn(-c2ccccc2)nc1-c1cccc([N+](=O)[O-])c1`, the growth was 91.9%. Next, `C[n+]1c2ccccc2nc2c(N)cc(N)cc21`: 71.9%; `CCOC(CNC(=O)c1cccc([N+](=O)[O-])c1)OCC`: 85.7%; `CCN(CC)CCCNCc1cc(-c2ccccc2)nc2ccccc12`: 36%. With `COc1cc(C)cc2oc3oc(=N)c(C(=O)c4ccccc4)cc3c(=O)c12` the figure was 108%. For `Clc1ccc2nc(-c3ccc(-c4ccc(/C=N/NC5=NCCN5)cc4)s3)cn2c1`, the growth was 106%. Next, `CC(C)C1=NOC(=O)C1=Cc1cn(-c2ccco2)nc1-c1ccccc1`: 96.6%; `CC(C)CCSc1nc(N)nc2nc[nH]c12`: 104%; `c1ccc2c(c1)CN(CCCN1CCOCC1)C2`: 99.6%. With `CCCCCCNC(=O)Nc1ncnc2c1ncn2-c1ccccc1` the figure was 98%.

For the compound `O=C1/C(=C/c2ccc(OCc3ccccc3)cc2)Oc2cc(OCCN3CCCCC3)ccc21`, the growth was 74.5%. With `CC[C@]12C=CCN3CC[C@@]4(c5ccc(OC)cc5N(C)[C@H]4[C@@](O)(C(=O)OC)[C@@H]1OC(=O)CCC(=O)N[C@H](Cc1c[nH]c4ccccc14)C(=O)OC)[C@@H]32` the figure was -28% [100 µM] (active); with `Nc1nc(Nc2ccccc2)c2ncn(Cc3cc4c(cc3Br)OCO4)c2n1`, 23.2%. With `Cc1cc(C)nc(SCC(=O)Nc2cccc(N=Cc3ccccc3O)c2)n1` the figure was 98%. Consider `CCCCC(CCCCCC(CCCC)C1NC(C)Cc2cc(OC)c(OC)cc21)C1NC(C)Cc2cc(OC)c(OC)cc21` (stereo not given), for which the growth was -81.4% (active). Next, `CCc1ccc(-c2ccc(COc3ccc(CC4SC(=O)NC4=O)cc3)cc2)cc1` (stereo not given): 52.2%.
